G9a inh – inhibitors of human histone lysine methyltransferase G9a; Q96KQ7; G9a H3K9 monomethylation, AlphaScreen, 2 h; Potency, µM (series often up to 102 µM), inactives show top-dose activity, negative = inhibition, most hits filed as inhibitors; 350,000 tested, 8.8% active; AID 504332; further: on the % scale 0 is the no-effect control and ±100 the full control effect; nearly all actives have a fitted effect of over 75% in size
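Using a bead-based AlphaScreen, monomethylated H3K9 product from 2 h room-temperature reactions (G9a 20 nM, peptide 500 nM, SAM 20 uM) was detected with 0.5 ug/mL rabbit anti-H3K9me1 antibody.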
BAZ2B inh – BAZ2B (human) inhibition; Q9UIF8; AlphaScreen BAZ2B-H3K14Ac peptide displacement; Potency, µM (doses to about 114 µM), for the others: at the highest dose activity change, negative = inhibition, actives largely listed as inhibitors; 360,000 tested, 4.4% active; AID 504333; further: on the % scale 0 is the no-effect control and ±100 the full control effect; nearly all actives have a fitted effect of over 60% in size
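AlphaScreen displacement of biotin-H3(5-23)K14Ac peptide (50 nM final) from BAZ2B (50 nM final) in PBS pH 7.4, 0.01% Tween-20; complex preformed 30 min RT, then compounds (top 110 uM) 30 min RT, beads 20 min dark.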
Sfp inh – inhibitors of Bacillus subtilis Sfp phosphopantetheinyl transferase; Q9F4F7; Potency, µM, for inactives: largest response in the series, negative = inhibition, actives largely listed as inhibitors; 310,000 tested, 3.5% active; Biochemical Sfp PPTase activity, qHTS;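 further: the enzyme is Sfp with the accession as filed and its product quenches rhodamine fluorescence; 0% = enzyme reaction without inhibitor and -100% = no enzyme wells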
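Fluorescence-quenching assay with 15 nM Sfp, 5 uM rhodamine-CoA and 12.5 uM BHQ-2-labelled ybbR peptide in pH 7.6 Hepes/MgCl2 buffer. Enzyme was pre-incubated with compound for 15 min at room temperature. Rate was taken from the 30-min fluorescence change (525/598 nm).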
JMJD2A Tudor – inhibitors of human JMJD2A Tudor domain; O75164; AlphaScreen JMJD2A-Tudor / H3K4me3 peptide binding; Potency, µM (doses to about 114 µM), inactives show top-dose activity change, negative = inhibition, most hits filed as inhibitors; 390,000 tested, 4.4% active; further: on the % scale 0 is the no-effect control and ±100 the full control effect; nearly all actives have a fitted effect of over 50% in size
HP1b chromo inh – inhibitors of HP1-beta chromodomain binding to methylated histone tails; P83916; AlphaScreen HP1-beta / biotin-H3K9me3 peptide binding; Potency, µM (titrated, usually from 114 µM), without a hit: at the top dose activity change, negative = inhibition, most hits filed as inhibitors; 390,000 tested, 0.56% active; AID 540317; further: nearly all actives have a fitted effect of over 70% in size
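AlphaScreen: HP1-beta (50 nM) preformed 30 min with biotin-H3(1-18)K9me3 peptide (50 nM) in PBS pH 7.4, 0.01% Tween-20. Compound added for 30 min at RT, then streptavidin donor/nickel chelate acceptor beads (10 ug/mL) for 30 min.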
* = called active by the depositor; ? = inconclusive; nt = no result shown; ! = not active in a repeat; [ ] = another dose, or the depositor's remark. A selection: hits, their analogues and other compounds. The true share with any hit is near 12%. The call rests on the fitted dose curve; in most records, active means well fitted curve in the direction sought with a large enough effect; inconclusive means small, poorly fitted or top-dose-only effect, or another doubt; inactive means no such curve, though single readings can be large; an effect the other way counts as inactive or inconclusive. Potency means the concentration at half of the fitted maximal effect.

SMILES	G9a inh	BAZ2B inh	Sfp inh	JMJD2A Tudor	HP1b chromo inh
Cc1cc(C)n(-c2nc(C)c(C)c(=O)n2CC(=O)Nc2ccc(Cl)c(Cl)c2)n1	4.5µM*	-8%	nt	-16%	29%
Cc1ccc(C(=O)O/N=C(\N)c2ccc(C(F)(F)F)cn2)cc1	0%	-13%	-2%	-18%	21%
CCCCc1nc2c(c3c1C[C@H](C)OC3)CN(C(=O)Cc1cccs1)CC2	nt	nt	5%	nt	nt
COc1ccc(OC)c(NC(=O)C2CCCN(S(=O)(=O)c3ccc4[nH]c(=O)ccc4c3)C2)c1 (stereo unspecified)	-25%[59 µM]	-34%	nt	-17%	19%
NS(=O)(=O)c1ccc(NC2=CC(=O)C(=O)c3ccccc32)cc1	nt	?	-16%	22µM*	-8%
Cc1sc2nc(CSC(C)C(=O)Nc3ccccn3)[nH]c(=O)c2c1C (stereo unspecified)	7.9µM*	7%	nt	-8%	19%
Cc1ccc(-c2nnn(CC(=O)N3CCC(C)CC3)n2)o1	35µM*	-7%	22%	-6%	43%
COCCn1c(-c2ccc(SC)cc2)nc2c1c(=O)[nH]c(=O)n2CC(C)C	?	23%	-10%	-5%	21%
C[C@@H](C(=O)Cc1ccc2ccccc2c1)[C@@H]1C[C@@]1(C)[C@@H](NP(=O)(c1ccccc1)c1ccccc1)c1ccccc1	nt	nt	36%	nt	nt
Cc1c(C(=O)N(Cc2ccc(N(C)C)cc2)CC2CCCO2)oc2ccc(Br)cc12 (stereo unspecified)	13µM*	10µM*	nt	13µM*	?
O=[N+]([O-])c1cccc(N/N=C/c2cccc(O)c2O)c1	22µM*	?	-22%	-30%	-16%
Cc1ccc(Nc2nc(CSc3nnc(-c4ccncc4)n3C)cs2)cc1	40µM*	-18%	40µM*	-28%	8%
CC(=O)c1cccc(NC(=O)COC(=O)c2ccccc2C)c1	-40%	5%	-14%	-7%	20%
Cc1cc(C)c[n+](CC(=O)c2ccc(-c3ccccc3)cc2)c1	50µM*	19%	-29%	-17%	22%
COc1ccc(/C=C/C2=CC(C)(C)NC(=S)N2)cc1	8.9µM*	-14%	6%	-8%[57.1 µM]	14%
Cc1ccc(-c2nnc(SCc3nc4ccccc4[nH]3)n2Cc2ccco2)cc1	nt	?	-11%	79µM*	6%
O=C1Nc2ccccc2C1=Nc1ccc(F)cc1	-9%	-4%	20%	-24%	?
CCCOc1ccc(/C=N/Nc2ccccc2[N+](=O)[O-])c(OCCC)c1	8.9µM*	2.5µM*	-1%	14µM*	22µM*
Oc1ccc(C2CNCCc3c2cc(O)c(O)c3Cl)cc1 (stereo unspecified)	5.3µM*!	10%	40µM*	35µM*!	16%
CCCn1c(SCC(=O)Nc2ccc(Cl)cc2F)nc(O)cc1=O	nt	nt	nt	-4%	44%
CNc1ccc(Br)cc(C(=O)/C=C/c2cccc(OC)c2)c1=O	7.9µM*	45µM*	20µM*	45µM*	?
CCOc1ccc(N2CSC3=C(C#N)C(c4ccco4)CC(=O)N3C2)cc1 (stereo unspecified)	1.8µM*	45µM*	3.2µM*	-8%	4%
CC(C)=CCOc1ccc2ccc(=O)oc2c1	7%[12.7 µM]	10%	3%	4%	49%
CC(Oc1ccccc1Cl)C(=O)Nc1ccc(S(=O)(=O)Nc2nccs2)cc1 (stereo unspecified)	56µM*	-9%	nt	?	-21%
COc1cc(-c2coc3cc(OCc4ccccc4)c(OC)c(O)c3c2=O)cc(O)c1OC	-30%[2.33 µM]	nt	-34%	nt	nt
SMILES	G9a inh	BAZ2B inh	Sfp inh	JMJD2A Tudor	HP1b chromo inh
Cc1ccc(S(=O)(=O)N2CCCN(C(=O)c3ccc(-n4cccn4)cc3)CC2)cc1	27%[12.7 µM]	6%	nt	-13%	43%
CCCOc1ccc(CNC(=O)c2ccc3c(c2)N(Cc2ccccc2)CCS3)cc1	-1%[59 µM]	-14%	nt	-4%	10%
CCOc1ccccc1NC(=O)Cn1nc2c3cc(F)ccc3n(Cc3cccc(C)c3)cc-2c1=O	?	-6%	nt	-4%	26%
Cc1ccc(OCCCCNC(C)c2ccccc2)c(C)c1 (stereo unspecified)	11µM*	?	-13%	20µM*	2%
COc1ccc2c(c1)O[C@@H](c1cccc(C(F)(F)F)c1)[C@H](OC(=O)NCCOc1ccccc1)C2=O	nt	nt	-28%	nt	nt
CC(=O)Nc1cccc(NC(=O)CSc2ccc(-c3ccco3)nn2)c1	40µM*	?	32µM*	?	17%
CC(C)c1ccc2c(c1)C(c1ccc(N3CCOCC3)cc1)=NNC(c1cccs1)=N2	45µM*	?	13%	?	-17%
CCCCc1cc(=O)oc2c(CN3CCCC3)c(O)ccc12	?	-6%	-13%	-1%	43%
CC(Sc1nnc(Cc2cccs2)n1C1CC1)C(=O)NC1CCS(=O)(=O)C1 (stereo unspecified)	-27%	9%	nt	-14%	38%
Fc1ccc(C2=Nn3c(nnc3-c3ccco3)SC2)cc1	nt	-4%	?	3%	13%
CCN(CC)c1ccc(/C=N/NC(=O)c2ccco2)c(O)c1	nt	?	-1%	-34%	48%
O=C(O)c1ccc(N/N=C2/CCSc3ccc(F)cc32)cc1	50µM*	?	12%	?	-8%
CC(=O)C1(C)C(=O)N(c2ccc(C)cc2)C(=O)N1c1ccc(C)cc1 (stereo unspecified)	nt	nt	nt	-6%	36%
Cc1cc(-c2ccc(C(C)C)c(S(=O)(=O)NCc3ccco3)c2)on1	79µM*	50µM*	-4%	-34%	23%
COc1ccccc1Nc1nc(-c2ccc3c(c2)NC(=O)CO3)cs1	?	-30%	-13%	-21%	33%
CCCn1c(CCC(=O)O)ccc1-c1cccs1	?	?	25µM*	-26%	16%
Cc1ccc(-n2nc3c(c2NC(=O)CC(C)C)CS(=O)C3)cc1 (stereo unspecified)	32µM*	-10%	-9%	-7%	48%
COc1ccc(C(=O)N/C(=C\c2cccs2)C(=O)N2CCN(C)CC2)cc1OC	19%	-9%	2%	-1%	3%
Cc1nnc2c(N3CCN(CCO)CC3)nc3ccccc3n12	-3%	-1%	8%	-10%	45%
COc1cccc(C(=O)/C=C/Nc2ccc(S(=O)(=O)Nc3cc(OC)nc(OC)n3)cc2)c1	79µM*	?	-5%	-20%	16%
COc1ccc(OCCSc2nnc(CC(=O)Nc3cccc(Cl)c3Cl)n2C)cc1	3.2µM*	-12%	-18%	?	8%
O=C(NNc1cccc([N+](=O)[O-])c1)/C(=C\c1cccnc1)NC(=O)c1ccccc1	50µM*	-24%	-19%	-8%	24%
O=C(COC(=O)COc1ccc(Br)cc1)Nc1ccc2c(c1)OCCO2	25%[59 µM]	12%	nt	-8%	50%
Cc1ccc(S(=O)(=O)N2CCOCC2)cc1C(=O)OCC(=O)NC1CCCC(C)C1C (stereo unspecified)	-5%[59 µM]	-4%	nt	-21%	38%
CN(C)CCOC(=O)c1ccc2[nH]c3c(c2c1)CSCC3	28µM*	-24%	2%	-31%	?
N=c1n(CCN2CCCCC2)c2ccccc2n1CC(=O)c1ccc(Cl)c(Cl)c1	nt	32µM*	35µM*	-28%	1%

From PubChem
